One experiment deals with AAK1. Further details: species or system human, MV4-11 + K-562 + COLO205 + SK-N-BE2 + OVCAR-8. To be noted: read-out: apparent Kd, n = 1.
Another experiment deals with BMP2K. Further details: species or system human, MV4-11 + K-562 + COLO205 + SK-N-BE2 + OVCAR-8. To be noted: read-out: apparent Kd, n = 1.
The next experiment has as its system GSK3A. Also noted: species or system human, MV4-11 + K-562 + COLO205 + SK-N-BE2 + OVCAR-8. To be noted: read-out: apparent Kd, compound concentrations: 100 nM and 1000 nM (sheet 'Samples'), n = 1.
Another experiment concerns the target Q6ZSR9 (human, UniProt Q6ZSR9). Also noted: species or system MV4-11 + K-562 + COLO205 + SK-N-BE2 + OVCAR-8. To be noted: read-out: apparent Kd, n = 1.
The subject of the next experiment is GAK. Also noted: species or system human, MV4-11 + K-562 + COLO205 + SK-N-BE2 + OVCAR-8. To be noted: read-out: apparent Kd, compound concentrations: 100 nM and 1000 nM (sheet 'Samples'), n = 1.
The test system of a further experiment is GSK3B. Further details: species or system human, MV4-11 + K-562 + COLO205 + SK-N-BE2 + OVCAR-8. To be noted: read-out: apparent Kd, compound concentrations: 100 nM and 1000 nM (sheet 'Samples'), n = 1.
A further experiment has as its system PKN1. Further details: species or system human, MV4-11 + K-562 + COLO205 + SK-N-BE2 + OVCAR-8. Particulars: read-out: apparent Kd; compound concentrations: 100 nM and 1000 nM (sheet 'Samples'), CATDS: 2.8488431691069401E-2; n = 1.
Another experiment concerns PRKAG1. Also noted: species or system human, MV4-11 + K-562 + COLO205 + SK-N-BE2 + OVCAR-8. To be noted: read-out: apparent Kd; compound concentrations: 100 nM and 1000 nM (sheet 'Samples'), CATDS: 3.0243229141785101E-2; n = 1.
In another experiment the test system is CLK1. Also noted: species or system human, MV4-11 + K-562 + COLO205 + SK-N-BE2 + OVCAR-8. Particulars: read-out: apparent Kd, compound concentrations: 100 nM and 1000 nM (sheet 'Samples'), n = 1.
For a further experiment, the system named is CLK4. Further details: species or system human, MV4-11 + K-562 + COLO205 + SK-N-BE2 + OVCAR-8. To be noted: read-out: apparent Kd, compound concentrations: 100 nM and 1000 nM (sheet 'Samples'), n = 1.
The subject of the next experiment is CSNK2A1;CSNK2A3. Further details: species or system human, MV4-11 + K-562 + COLO205 + SK-N-BE2 + OVCAR-8. Particulars: read-out: apparent Kd, compound concentrations: 100 nM and 1000 nM (sheet 'Samples'), n = 1.
A further experiment concerns CSNK2A2. Also noted: species or system human, MV4-11 + K-562 + COLO205 + SK-N-BE2 + OVCAR-8. Particulars: read-out: apparent Kd, compound concentrations: 100 nM and 1000 nM (sheet 'Samples'), n = 1.
The subject of the next experiment is NUAK1. Further details: species or system human, MV4-11 + K-562 + COLO205 + SK-N-BE2 + OVCAR-8. Particulars: read-out: apparent Kd; compound concentrations: 100 nM and 1000 nM (sheet 'Samples'), CATDS: 5.8980010573034099E-2; n = 1.
In a further experiment the test system is FLT4. Also noted: species or system human, MV4-11 + K-562 + COLO205 + SK-N-BE2 + OVCAR-8. To be noted: read-out: apparent Kd, compound concentrations: 100 nM and 1000 nM (sheet 'Samples'), n = 1.
For a further experiment, the system named is RET. Also noted: species or system human, MV4-11 + K-562 + COLO205 + SK-N-BE2 + OVCAR-8. To be noted: read-out: apparent Kd, compound concentrations: 100 nM and 1000 nM (sheet 'Samples'), n = 1.
For a further experiment, the system named is PAK4. Also noted: species or system human, MV4-11 + K-562 + COLO205 + SK-N-BE2 + OVCAR-8. Particulars: read-out: apparent Kd; compound concentrations: 100 nM and 1000 nM (sheet 'Samples'), CATDS: 0.130749402221499; n = 1.
A further experiment deals with MELK. Further details: species or system human, MV4-11 + K-562 + COLO205 + SK-N-BE2 + OVCAR-8. Particulars: read-out: apparent Kd; compound concentrations: 100 nM and 1000 nM (sheet 'Samples'), CATDS: 1.7288492944947598E-2; n = 1.
[1] abbreviates: compound concentrations:100 nM and 1000 nM (sheet 'Samples').

Where two headings read alike, the source gives them in different places.

Q6ZSR9, sequence (Q6ZSR9 whole entry, looked up): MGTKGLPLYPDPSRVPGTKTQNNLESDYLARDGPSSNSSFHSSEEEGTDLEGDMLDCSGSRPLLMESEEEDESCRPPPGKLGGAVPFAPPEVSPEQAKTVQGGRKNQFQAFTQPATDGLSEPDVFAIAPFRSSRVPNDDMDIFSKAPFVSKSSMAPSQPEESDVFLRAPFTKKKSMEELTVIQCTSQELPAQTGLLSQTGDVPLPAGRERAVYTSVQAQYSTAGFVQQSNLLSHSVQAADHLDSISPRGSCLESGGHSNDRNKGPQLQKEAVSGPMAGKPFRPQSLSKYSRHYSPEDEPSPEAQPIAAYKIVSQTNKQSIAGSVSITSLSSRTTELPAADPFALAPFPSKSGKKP

For `COc1cc[nH]c1/C=C1\C(=O)Nc2ccc(F)c(I)c21` [RO0281567-000], the potency estimated from few doses in the experiment on AAK1 (compound concentrations: 100 nM and 1000 nM (sheet 'Samples'), CATDS: 0.16412118246726901) is 568 nM; in the experiment on BMP2K (compound concentrations: 100 nM and 1000 nM (sheet 'Samples'), CATDS: 0.232255536891084), 309 nM; with GSK3A (CATDS: 0.11117571470946799), 1460 nM; with Q6ZSR9 (compound concentrations: 100 nM and 1000 nM (sheet 'Samples'), CATDS: 0.16614751317759599), 555 nM.
With `CNCC1CCn2c(c(C3=C(c4cn(C)c5ccccc45)C(=O)NC3=O)c3ccccc32)C1` (centres unmarked) [RO0318676-000], the potency estimated from few doses in the experiment with AAK1 (compound concentrations: 100 nM and 1000 nM (sheet 'Samples'), CATDS: 2.7439250549300399E-2) was 1910 nM; with GAK (CATDS: 3.3618066019117501E-2), 961 nM; with GSK3A (CATDS: 6.7317846208259105E-2) it was 171 nM; with GSK3B (CATDS: 7.2494529815898601E-2), 146 nM; in the experiment with PKN1, 1650 nM; in the experiment on PRKAG1 it was 1340 nM. Moreover, the potency estimated from few doses with Q6ZSR9 (compound concentrations: 100 nM and 1000 nM (sheet 'Samples'), CATDS: 2.7484619244742201E-2) was 1890 nM.
On to `Cl.Nc1nc(-c2ccc3c(c2)C(=Cc2cc(Br)c(O)c(Br)c2)C(=O)N3)cs1` [GW407323A], for which the potency estimated from few doses was 169 nM in the experiment with AAK1 (compound concentrations: 100 nM and 1000 nM (sheet 'Samples'), CATDS: 6.1735676660854701E-2); 73.6 nM in the experiment with BMP2K (compound concentrations: 100 nM and 1000 nM (sheet 'Samples'), CATDS: 9.5342393431140995E-2); 333 nM in the experiment with CLK1 (CATDS: 4.62979117088285E-2); 87 nM in the experiment on CLK4 (CATDS: 8.6707828980110799E-2); 199 nM in the experiment with CSNK2A1;CSNK2A3 (CATDS: 5.7367661207528599E-2); 349 nM in the experiment with CSNK2A2 (CATDS: 4.5506088174881797E-2). The potency estimated from few doses with Q6ZSR9 (compound concentrations: 100 nM and 1000 nM (sheet 'Samples'), CATDS: 5.6700337610390401E-2) was 204 nM.
Consider `CC(C)N1CC(=O)N(C)c2cnc(Nc3cccc(S(=O)(=O)CCN4CCOCC4)c3)nc21` [BI00009348], for which the potency estimated from few doses with AAK1 (compound concentrations: 100 nM and 1000 nM (sheet 'Samples'), CATDS: 7.4673370536537498E-2) is 662 nM; in the experiment on BMP2K (compound concentrations: 100 nM and 1000 nM (sheet 'Samples'), CATDS: 7.1051362969771797E-2), 736 nM; with GSK3B (CATDS: 6.9045357407431895E-2), 783 nM; in the experiment on NUAK1, 1140 nM; in the experiment with Q6ZSR9 (compound concentrations: 100 nM and 1000 nM (sheet 'Samples'), CATDS: 6.16877896582032E-2), 1020 nM.
Regarding `Cl.Cn1cc(C2=C(c3c4n(c5ccccc35)CCNC4)C(=O)NC2=O)c2ccccc21` [RO0318365-001], the potency estimated from few doses with AAK1 (compound concentrations: 100 nM and 1000 nM (sheet 'Samples'), CATDS: 5.2349611072723602E-2) was 1480 nM; with FLT4 (CATDS: 5.0705018296343198E-2), 1610 nM; in the experiment with GAK (CATDS: 6.7472142671723495E-2), 831 nM; in the experiment on GSK3A (CATDS: 0.111142354700942), 357 nM; in the experiment with GSK3B (CATDS: 0.121394136436775), 314 nM; in the experiment with Q6ZSR9 (compound concentrations: 100 nM and 1000 nM (sheet 'Samples'), CATDS: 5.14338241951754E-2), 1550 nM. The potency estimated from few doses with RET (CATDS: 5.70762931789019E-2) is 1190 nM.
For the molecule `COc1cccc(C2=C(c3c(C)n(C)c4ccccc34)C(=O)NC2=O)c1` [RO3300167-000], the potency estimated from few doses in the experiment with AAK1 (compound concentrations: 100 nM and 1000 nM (sheet 'Samples'), CATDS: 7.9667560611670199E-2) is 1520 nM; in the experiment on PAK4 it was 582 nM; in the experiment with Q6ZSR9 (compound concentrations: 100 nM and 1000 nM (sheet 'Samples'), CATDS: 7.9945675311768105E-2) it was 1510 nM.
On to `Nc1nc(-c2ccc3c(N)n[nH]c3c2)cc(N2CCCC(NC(=O)c3ccccc3)C2)n1` (centres unmarked) [GSK2286775B], for which the potency estimated from few doses in the experiment on AAK1 (setting [1]) is 826 nM; in the experiment with Q6ZSR9 (setting [1]), 821 nM.
Turning to `NS(=O)(=O)c1ccc(NC=C2C(=O)Nc3ccc4ncsc4c32)cc1` [GW589933X], the potency estimated from few doses in the experiment on AAK1 (compound concentrations: 100 nM and 1000 nM (sheet 'Samples'), CATDS: 2.8569630231133399E-2) was 376 nM; in the experiment with BMP2K (compound concentrations: 100 nM and 1000 nM (sheet 'Samples'), CATDS: 4.4159404649836601E-2), 151 nM; with CLK1 (CATDS: 1.74105303489548E-2) it was 1590 nM; with CLK4 (CATDS: 2.0435296344387299E-2) it was 913 nM; with CSNK2A1;CSNK2A3 (CATDS: 2.5198594058055201E-2), 510 nM; with CSNK2A2 (CATDS: 3.3899738232558103E-2), 257 nM. Moreover, the potency estimated from few doses is 888 nM with FLT4 (CATDS: 2.0623462365067999E-2); 1250 nM in the experiment on GSK3A (CATDS: 1.8552119857048799E-2); 1630 nM in the experiment on MELK; 141 nM in the experiment with Q6ZSR9 (compound concentrations: 100 nM and 1000 nM (sheet 'Samples'), CATDS: 4.56646208861472E-2); 1170 nM in the experiment on RET (CATDS: 1.8914319657445101E-2).
Turning to `NS(=O)(=O)c1cccc(-c2ccc3c(NC(=O)C4CC4)n[nH]c3c2)c1` [SB-741905], the potency estimated from few doses was 1210 nM in the experiment with AAK1 (compound concentrations: 100 nM and 1000 nM (sheet 'Samples'), CATDS: 0.126213197239569); 2410 nM with Q6ZSR9 (compound concentrations: 100 nM and 1000 nM (sheet 'Samples'), CATDS: 0.101605627816376).
Regarding `Cl.Cl.NCC(NCc1ccc(-c2ccnc3[nH]ccc23)s1)c1ccccc1.NCC(NCc1ccc(-c2ccnc3[nH]ccc23)s1)c1ccccc1` (centres unmarked) [GSK1321565A], the potency estimated from few doses in the experiment with AAK1 (setting [1]) is 820 nM; in the experiment with BMP2K (setting [1]) it was 982 nM; with Q6ZSR9 (setting [1]) it was 942 nM.
For `COc1cc2ncn(-c3cc(OCc4ccccc4S(C)(=O)=O)c(C#N)s3)c2cc1OC` [GSK319347A], the potency estimated from few doses with AAK1 (compound concentrations: 100 nM and 1000 nM (sheet 'Samples'), CATDS: 0.12685242970353799) was 621 nM; in the experiment on BMP2K (compound concentrations: 100 nM and 1000 nM (sheet 'Samples'), CATDS: 0.286498522791794), 177 nM; in the experiment on FLT4 (CATDS: 8.0295198966638101E-2), 1720 nM; in the experiment on GAK (CATDS: 8.54645100662135E-2), 1450 nM; with Q6ZSR9 (compound concentrations: 100 nM and 1000 nM (sheet 'Samples'), CATDS: 0.124049531101547) it was 647 nM.

Source of the values: PMC11062922 (Nature Chemical Biology, 2023).
